Inconclusive results are not listed. Activity calls are given as the source filed them. Unless noted, the call rests on the fitted dose curve; in most records, active means well fitted curve in the direction sought with a large enough effect in the repeat runs; inconclusive means weak or mixed curves; inactive means no such curve, though single readings can be large; an effect the other way counts as inactive or inconclusive.
Tests used:
[1] = target: Acetylcholinesterase (Homo sapiens) (UniProt P22303); assay: Acetylcholinesterase (AChE) small molecule antagonists: enzyme-based qHTS assay (AID 1347397; calls by dose curve; further: nearly all actives have a fitted effect of over 55% in size; further: potency means the concentration at half of the fitted maximal effect); settings: Potency: AChE enzyme activity inhibition; outcome: AChE enzyme activity inhibition; series mostly up to 115 µM
Acetylcholinesterase (Homo sapiens), sequence (P22303 whole entry, looked up): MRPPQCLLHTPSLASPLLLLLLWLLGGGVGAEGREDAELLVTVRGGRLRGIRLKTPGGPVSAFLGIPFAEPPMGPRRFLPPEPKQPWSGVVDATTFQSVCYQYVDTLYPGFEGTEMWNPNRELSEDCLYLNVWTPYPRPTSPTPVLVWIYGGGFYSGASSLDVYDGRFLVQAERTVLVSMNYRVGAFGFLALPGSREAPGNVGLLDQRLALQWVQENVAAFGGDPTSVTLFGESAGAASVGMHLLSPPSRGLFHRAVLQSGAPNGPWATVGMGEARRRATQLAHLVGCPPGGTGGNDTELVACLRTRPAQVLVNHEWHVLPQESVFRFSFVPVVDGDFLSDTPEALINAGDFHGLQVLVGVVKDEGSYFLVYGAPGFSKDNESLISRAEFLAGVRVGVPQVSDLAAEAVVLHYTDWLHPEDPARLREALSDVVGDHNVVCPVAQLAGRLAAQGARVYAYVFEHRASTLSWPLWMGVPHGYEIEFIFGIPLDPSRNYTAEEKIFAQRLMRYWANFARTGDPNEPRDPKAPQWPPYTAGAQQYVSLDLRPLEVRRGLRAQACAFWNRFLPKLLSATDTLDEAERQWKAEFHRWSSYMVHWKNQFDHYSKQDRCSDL
Method in brief: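 Enzyme inhibition was scored from DTNB-detected thiocholine formed by recombinant human AChE acting on acetylthiocholine. The 30 min compound preincubation and 10 min substrate reaction were both run at room temperature, with DMSO as vehicle control.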

[2] = target: Acetylcholinesterase (Homo sapiens) (UniProt P22303); assay: Acetylcholinesterase (AChE) small molecule antagonists: fluorescence cell-based qHTS assay (AID 1347398; calls by dose curve; further: nearly all actives have a fitted effect of over 50% in size; further: potency means the concentration at half of the fitted maximal effect); settings: SH-SY5Y cells; Potency: AChE activity; outcome: AChE activity; series mostly up to 115 µM
Method in brief: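 Endogenous acetylcholinesterase of SH-SY5Y neuroblastoma cells is measured in situ. After overnight attachment and 30 min compound exposure, cells receive acetylthiocholine and Thiolite Green; fluorescence is read after 40 min at room temperature.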

[3] = target: Acetylcholinesterase (Homo sapiens) (UniProt P22303); assay: Acetylcholinesterase (AChE) small molecule antagonists: enzyme-based qHTS assay with human liver microsomes (AID 1347399; calls by dose curve; further: nearly all actives have a fitted effect of over 60% in size); settings: Potency: qHTS inhibition; outcome: qHTS inhibition; series mostly up to 115 µM
Method in brief: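 Recombinant human AChE (50 mU/mL in the enzyme mix) and human liver microsomes (0.25 mg/mL final) were preincubated with compound and NADPH (0.25 mg/mL final) for 30 min at 37 C. Acetylthiocholine/DTNB was then added; thiocholine was read colorimetrically after 10 min at room temperature.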

[4] = target: Cytochrome P450 2D6 (Homo sapiens) (UniProt P10635); assay: Cytochrome P450 Family 2 Subfamily D Member 6 (CYP2D6) small molecule antagonists: luciferase reporter qHTS assay (AID 1671196); settings: P450-Glo CYP2D6 enzyme assay, luciferin luminescence, 1 h; series mostly up to 115 µM; further: nearly all actives have a fitted effect of over 50% in size; further: potency means the concentration at half of the fitted maximal effect
Cytochrome P450 2D6 (Homo sapiens), sequence (P10635 whole entry, looked up): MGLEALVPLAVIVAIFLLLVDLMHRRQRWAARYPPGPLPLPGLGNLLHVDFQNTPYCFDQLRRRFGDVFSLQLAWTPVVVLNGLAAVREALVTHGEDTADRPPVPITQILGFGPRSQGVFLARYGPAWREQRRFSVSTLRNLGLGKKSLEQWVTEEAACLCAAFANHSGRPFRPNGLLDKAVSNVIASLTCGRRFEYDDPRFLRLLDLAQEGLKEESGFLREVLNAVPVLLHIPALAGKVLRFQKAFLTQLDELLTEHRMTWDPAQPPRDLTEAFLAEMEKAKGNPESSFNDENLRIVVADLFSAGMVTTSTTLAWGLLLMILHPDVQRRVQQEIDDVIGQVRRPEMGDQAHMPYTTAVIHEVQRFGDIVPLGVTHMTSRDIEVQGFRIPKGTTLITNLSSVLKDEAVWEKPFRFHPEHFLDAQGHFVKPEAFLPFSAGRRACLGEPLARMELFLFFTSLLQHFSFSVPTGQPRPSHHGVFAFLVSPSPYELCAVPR
Method in brief: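 Read-out is luminescence from luciferin formed by CYP2D6 turnover of a proluciferin substrate, recorded as relative luminescence units. Reactions ran 1 h at room temperature after NADPH regeneration solution was added.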

[5] = target: Cytochrome P450 1A2 (Homo sapiens) (UniProt P05177); assay: Cytochrome P450 Family 1 Subfamily A Member 2 (CYP1A2) small molecule antagonists: luciferase reporter qHTS assay (AID 1671199); settings: P450-Glo CYP1A2 enzyme, luciferin luminescence, 1 h; series mostly up to 115 µM; further: nearly all actives have a fitted effect of over 50% in size; further: potency means the concentration at half of the fitted maximal effect
Cytochrome P450 1A2 (Homo sapiens), sequence (P05177 whole entry, looked up): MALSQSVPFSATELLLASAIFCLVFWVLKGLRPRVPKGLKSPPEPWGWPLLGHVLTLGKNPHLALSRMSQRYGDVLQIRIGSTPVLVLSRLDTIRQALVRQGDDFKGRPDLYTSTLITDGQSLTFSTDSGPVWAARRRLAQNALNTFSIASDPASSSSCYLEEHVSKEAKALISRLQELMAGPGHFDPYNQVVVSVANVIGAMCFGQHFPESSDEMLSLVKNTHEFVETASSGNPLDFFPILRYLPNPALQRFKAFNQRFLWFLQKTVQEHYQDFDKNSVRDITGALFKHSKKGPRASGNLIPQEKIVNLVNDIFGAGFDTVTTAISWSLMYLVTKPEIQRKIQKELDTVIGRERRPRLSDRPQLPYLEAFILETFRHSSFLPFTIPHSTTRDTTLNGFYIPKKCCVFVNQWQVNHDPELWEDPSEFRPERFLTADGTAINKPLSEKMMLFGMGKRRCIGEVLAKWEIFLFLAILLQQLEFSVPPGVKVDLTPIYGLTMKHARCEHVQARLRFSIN
Method in brief: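 P450-Glo CYP1A2, 1536-well qHTS: enzyme/proluciferin substrate + cpd (DMSO), 10 min RT; NADPH regen, 1 h RT; detection reagent, 20 min; luminescence, RLU.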

[6] = target: Voltage-gated inwardly rectifying potassium channel KCNH2 (Homo sapiens) (UniProt Q12809); assay: Human Ether-a-go-go-Related Gene (hERG) channel small molecule antagonists: fluorescence cell-based qHTS assay (AID 1671200); settings: hERG-U2OS cells, FluxOR thallium flux fluorescence; series mostly up to 76.8 µM;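 further: hERG-expressing U2OS cells given a thallium stimulus after FluxOR II dye loading; nearly all actives have a fitted effect of over 50% in size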
Voltage-gated inwardly rectifying potassium channel KCNH2 (Homo sapiens), sequence (Q12809 whole entry, looked up): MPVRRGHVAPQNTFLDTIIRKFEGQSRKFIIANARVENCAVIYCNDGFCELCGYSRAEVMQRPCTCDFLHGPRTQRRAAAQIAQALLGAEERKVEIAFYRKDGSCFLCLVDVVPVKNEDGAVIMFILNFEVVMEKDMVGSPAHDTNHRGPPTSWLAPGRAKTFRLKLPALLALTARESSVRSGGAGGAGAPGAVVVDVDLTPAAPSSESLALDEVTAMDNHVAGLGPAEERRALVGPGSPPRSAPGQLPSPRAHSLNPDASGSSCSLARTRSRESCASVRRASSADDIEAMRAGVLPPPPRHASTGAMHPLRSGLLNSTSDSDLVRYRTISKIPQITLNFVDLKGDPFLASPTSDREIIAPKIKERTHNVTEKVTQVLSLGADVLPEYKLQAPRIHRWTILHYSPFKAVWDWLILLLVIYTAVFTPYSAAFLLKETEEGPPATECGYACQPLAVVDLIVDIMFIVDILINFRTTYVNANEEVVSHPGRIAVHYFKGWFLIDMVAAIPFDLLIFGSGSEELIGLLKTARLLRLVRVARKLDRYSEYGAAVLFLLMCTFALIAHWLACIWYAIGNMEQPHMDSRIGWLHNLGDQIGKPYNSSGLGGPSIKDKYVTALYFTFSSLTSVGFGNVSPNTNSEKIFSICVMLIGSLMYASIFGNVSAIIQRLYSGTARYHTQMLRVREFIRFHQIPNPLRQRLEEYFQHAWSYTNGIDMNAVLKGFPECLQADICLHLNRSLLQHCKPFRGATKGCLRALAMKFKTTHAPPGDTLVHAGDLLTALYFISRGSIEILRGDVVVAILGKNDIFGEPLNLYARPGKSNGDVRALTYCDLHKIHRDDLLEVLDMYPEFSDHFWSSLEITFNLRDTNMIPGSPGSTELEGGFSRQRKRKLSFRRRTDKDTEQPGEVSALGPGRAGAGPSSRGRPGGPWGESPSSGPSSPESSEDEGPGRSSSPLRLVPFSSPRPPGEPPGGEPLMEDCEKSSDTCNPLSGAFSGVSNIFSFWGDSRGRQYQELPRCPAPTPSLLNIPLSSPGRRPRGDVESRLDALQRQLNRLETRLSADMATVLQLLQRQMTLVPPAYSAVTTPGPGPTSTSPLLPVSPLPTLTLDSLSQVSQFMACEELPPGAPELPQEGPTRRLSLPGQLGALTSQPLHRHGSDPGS
Method in brief: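 In this thallium-flux screen, overnight-cultured U2OS cells bearing the channel are dye-loaded in darkness for an hour, rested 10 min at room temperature, and then monitored kinetically at 480/540 nm for two minutes post-stimulus.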

[7] = target: Cytochrome P450 3A4 (Homo sapiens) (UniProt P08684); assay: Cytochrome P450 Family 3 Subfamily A Member 4 (CYP3A4) small molecule antagonists: luciferase reporter qHTS assay (AID 1671201); settings: P450-Glo CYP3A4 enzyme, luciferin luminescence, 1 h; series mostly up to 115 µM; further: nearly all actives have a fitted effect of over 50% in size; further: potency means the concentration at half of the fitted maximal effect
Cytochrome P450 3A4 (Homo sapiens), sequence (P08684 whole entry, looked up): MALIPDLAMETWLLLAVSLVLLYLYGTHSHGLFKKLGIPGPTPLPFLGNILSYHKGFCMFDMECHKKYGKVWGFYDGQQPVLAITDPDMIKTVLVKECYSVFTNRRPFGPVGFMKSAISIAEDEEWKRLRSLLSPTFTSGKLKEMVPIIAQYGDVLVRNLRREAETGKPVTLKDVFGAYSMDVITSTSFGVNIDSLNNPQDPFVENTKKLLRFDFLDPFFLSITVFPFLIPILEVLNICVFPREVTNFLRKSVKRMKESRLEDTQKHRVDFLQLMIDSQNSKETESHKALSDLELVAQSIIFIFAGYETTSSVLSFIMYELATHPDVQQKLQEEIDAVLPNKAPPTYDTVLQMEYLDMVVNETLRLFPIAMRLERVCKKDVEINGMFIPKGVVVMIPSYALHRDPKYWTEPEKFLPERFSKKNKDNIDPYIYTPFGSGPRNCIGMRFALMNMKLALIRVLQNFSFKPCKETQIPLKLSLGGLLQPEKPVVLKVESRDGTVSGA
Method in brief: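 CYP3A4 activity was followed with a P450-Glo proluciferin substrate. Test compounds in DMSO were preincubated 10 min; NADPH regeneration then ran 1 h, and light output was read 20 min after detection reagent.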

[8] = target: Cytochrome P450 2C19 (Homo sapiens) (UniProt P33261); assay: Cytochrome P450 Family 2 Subfamily C Member 19 (CYP2C19) small molecule antagonists: luciferase reporter qHTS assay (AID 1671197); settings: P450-Glo CYP2C19 enzyme, luciferin luminescence, 1 h; series mostly up to 115 µM; further: nearly all actives have a fitted effect of over 65% in size; further: potency means the concentration at half of the fitted maximal effect
Cytochrome P450 2C19 (Homo sapiens), sequence (P33261 whole entry, looked up): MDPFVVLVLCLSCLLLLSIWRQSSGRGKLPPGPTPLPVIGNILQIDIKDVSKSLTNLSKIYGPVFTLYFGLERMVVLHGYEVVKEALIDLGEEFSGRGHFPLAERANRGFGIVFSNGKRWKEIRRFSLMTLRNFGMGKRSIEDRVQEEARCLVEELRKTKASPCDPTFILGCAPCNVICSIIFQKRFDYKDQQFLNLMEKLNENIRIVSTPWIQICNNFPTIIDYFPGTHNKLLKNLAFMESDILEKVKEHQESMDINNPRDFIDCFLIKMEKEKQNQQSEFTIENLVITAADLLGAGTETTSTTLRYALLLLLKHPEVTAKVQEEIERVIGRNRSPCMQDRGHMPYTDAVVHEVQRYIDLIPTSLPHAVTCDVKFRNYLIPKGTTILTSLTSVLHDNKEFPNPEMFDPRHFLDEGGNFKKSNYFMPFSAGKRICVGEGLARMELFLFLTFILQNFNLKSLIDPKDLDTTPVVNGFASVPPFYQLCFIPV
Method in brief: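 Enzyme-substrate mix with proluciferin substrate (P450-Glo CYP2C19 system) preincubated with compounds 10 min at room temperature; NADPH regeneration solution added, 37C for 1 h; detection reagent stops reaction, luminescence read after 20 min. Ketoconazole positive control.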

[9] = target: Cytochrome P450 2C9 (Homo sapiens) (UniProt P11712); assay: Cytochrome P450 Family 2 Subfamily C Member 9 (CYP2C9) small molecule antagonists: luciferase reporter qHTS assay (AID 1671198); settings: P450-Glo CYP2C9 enzyme assay, luciferin luminescence; series mostly up to 115 µM; further: nearly all actives have a fitted effect of over 50% in size; further: potency means the concentration at half of the fitted maximal effect
Cytochrome P450 2C9 (Homo sapiens), sequence (P11712 whole entry, looked up): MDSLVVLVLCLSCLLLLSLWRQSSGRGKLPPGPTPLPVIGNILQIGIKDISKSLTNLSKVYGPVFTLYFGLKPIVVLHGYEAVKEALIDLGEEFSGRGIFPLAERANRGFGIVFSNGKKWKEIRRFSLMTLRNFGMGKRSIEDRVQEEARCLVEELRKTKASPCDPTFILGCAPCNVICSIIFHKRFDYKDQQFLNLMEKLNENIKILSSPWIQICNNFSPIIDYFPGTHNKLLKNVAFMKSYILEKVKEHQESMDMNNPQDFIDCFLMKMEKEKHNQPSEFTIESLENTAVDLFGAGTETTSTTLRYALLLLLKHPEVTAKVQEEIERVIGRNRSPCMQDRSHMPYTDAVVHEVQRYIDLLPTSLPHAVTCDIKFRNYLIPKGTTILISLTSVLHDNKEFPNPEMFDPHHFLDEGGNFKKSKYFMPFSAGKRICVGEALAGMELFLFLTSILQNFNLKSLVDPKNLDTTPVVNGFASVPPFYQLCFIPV
Method in brief: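 P450-Glo proluciferin substrate with CYP2C9 enzyme; 10 min RT preincubation, then NADPH regeneration 1 h at 37C; luciferin detection reagent 20 min RT, luminescence in relative luminescence units.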

Measured: Potency

CCN[C@@H](C)Cc1ccccc1
active: [4] 6.28 µM
not listed: [8] | [9]
inactive: all other assays above

O=C(Cl)CCl
inactive: [1] | [2] | [3] | [6] | [7]
active: [4] 71.4 µM

O=C1CC(=O)NC(=O)N1
not listed: [4] | [6]
inactive: all other assays above

O=C(Cl)C(Cl)(Cl)Cl
not listed: [4] | [6]
inactive: all other assays above

O=C(O)c1c(Cl)ccc2cc(Cl)cnc12
active: [9] 79.6 µM
not listed: [5] | [8]
inactive: all other assays above

Clc1nc(Cl)nc(Nc2ccccc2Cl)n1
not listed: [8] | [9]
inactive: all other assays above

C=CCc1cc(OC)c2c(c1)OCO2
inactive: [1] | [2] | [3] | [6]
active: [4] 23.5 µM | [5] 1.87 µM | [7] 4.69 µM

CN(C)C1CCCCC1
not listed: [5] | [6] | [8]
inactive: all other assays above

CCN1CCCC1CNC(=O)C(O)(c1ccccc1)c1ccccc1 (stereo unspecified)
active: [4] 4.9 µM | [7] 4.9 µM
not listed: [6] | [8]
inactive: all other assays above

CCNc1nc(NCC)nc(SC)n1
active: [5] 10 µM
not listed: [8] | [9]
inactive: all other assays above

CCOP(=O)(CN(CCO)CCO)OCC
not listed: [5] | [7] | [8]
inactive: all other assays above

CN(CCO)CCO
not listed: [4] | [5]
inactive: all other assays above

COc1cc(CCN)cc(OC)c1OC
active: [5] 38.7 µM
not listed: [8] | [9]
inactive: all other assays above

C1CN2CCC1CC2
active: [8] 43.6 µM
not listed: [4] | [7]
inactive: all other assays above

COC1=CC(=O)O[C@@H](/C=C/c2ccccc2)C1
active: [8] 5.72 µM | [9] 32.2 µM | [5] 28.7 µM
not listed: [4]
inactive: all other assays above

CCCCCCCCSC(=O)Oc1cc(Cl)nnc1-c1ccccc1
active: [9] 35.6 µM
not listed: [5] | [8]
inactive: all other assays above

O=C(Cl)OCc1ccccc1
not listed: [5] | [8]
inactive: all other assays above

CN1COCN(Cc2cnc(Cl)s2)/C1=N\[N+](=O)[O-]
inactive: [1] | [2] | [3] | [4] | [6]

CCN(CCO)CCn1c(Cc2ccccc2)nc2c1c(=O)n(C)c(=O)n2C
not listed: [6] | [8] | [9]
inactive: all other assays above

C[C@H](N)C(=O)c1ccccc1
inactive: [1] | [2] | [3] | [6]
active: [4] 42.2 µM | [5] 53.1 µM

CCOC(=O)Nc1cccc(OC(=O)Nc2ccccc2)c1
active: [8] 20 µM | [5] 12.6 µM
inactive: [1] | [2] | [3] | [6]

CCC1(c2ccccc2)C(=O)N(COC)C(=O)N(COC)C1=O
active: [8] 6.92 µM
inactive: [1] | [2] | [4] | [5] | [6]

NC1(c2ccccc2)CCCCC1
active: [4] 31.4 µM
not listed: [3] | [8]
inactive: all other assays above

c1ccc2c(c1)CCNC2
inactive: [1] | [2]
active: [4] 7.28 µM | [8] 57.9 µM | [9] 32.5 µM

CCCOC(=O)c1cncn1C(C)c1ccccc1 (stereo unspecified)
inactive: [1] | [2] | [4] | [6]
active: [5] 17.4 µM

O=C(O)C(Cl)Br (stereo unspecified)
not listed: [3] | [4] | [5]
inactive: all other assays above

N#CN=C1SCCN1Cc1ccc(Cl)nc1
active: [4] 39.9 µM
inactive: [1] | [2] | [8] | [6] | [7]

Cc1cc(OC(=O)N(C)C)nn1C(=O)N(C)C
inactive: [9] | [6]
active: [1] 5.03 µM | [2] 1.26 µM | [4] 31.7 µM | [8] 35.6 µM

CCCC(C)(COC(N)=O)COC(N)=O
inactive: [1] | [2] | [4] | [5] | [6]
active: [8] 33.7 µM

CCOC(=O)CCl
not listed: [3] | [6]
inactive: all other assays above

CN(C)CCN(C)C
inactive: [1] | [2] | [4] | [8] | [6]

CCOC(=O)COc1ccc(Cl)cc1Cl
active: [8] 22.4 µM | [5] 31.7 µM
not listed: [3] | [9]
inactive: all other assays above

Source: PubChem BioAssay (Tox21)
